Compound activity deposited in PubChem BioAssay by National Center for Advancing Translational Sciences (NCATS).
ALDH1A1 block: ALDH1A1 (human) enzyme inhibition. P00352. Purified ALDH1A1, NADH fluorescence, propionaldehyde substrate. Potency, µM (doses to about 75.3 µM), for the others: at the top dose activity, negative = inhibition, most hits filed as inhibitors. 220,000 compounds, 7.3% hits. AID 1030;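 note: potency is the fitted concentration of half-maximal effect; plate controls were no enzyme wells and a reference inhibitor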
Target sequence (P00352 whole entry, looked up): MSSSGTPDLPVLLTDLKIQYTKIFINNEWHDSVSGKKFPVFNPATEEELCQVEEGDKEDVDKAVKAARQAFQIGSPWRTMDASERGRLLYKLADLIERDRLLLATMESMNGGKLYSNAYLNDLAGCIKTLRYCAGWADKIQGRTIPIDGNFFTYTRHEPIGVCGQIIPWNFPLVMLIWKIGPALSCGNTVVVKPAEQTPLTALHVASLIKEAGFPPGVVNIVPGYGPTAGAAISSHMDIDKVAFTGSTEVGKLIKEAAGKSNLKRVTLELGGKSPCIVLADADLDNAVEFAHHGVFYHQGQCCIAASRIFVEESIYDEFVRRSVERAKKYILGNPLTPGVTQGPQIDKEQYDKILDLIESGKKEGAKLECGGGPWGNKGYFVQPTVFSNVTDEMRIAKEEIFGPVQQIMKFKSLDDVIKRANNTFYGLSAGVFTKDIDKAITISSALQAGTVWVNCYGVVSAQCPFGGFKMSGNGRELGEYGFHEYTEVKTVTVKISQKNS
PNC inhibitor: blocks assembly of the perinucleolar compartment; PC3M PTB-GFP, PNC prevalence imaging, 16 h; stronger effect = lower value; 140,000 compounds, 3.1% hits; activity change (PNC), negative = inhibition, % at 10 µM; AID 2417;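 active = readout at or below -70, meaning at least 70% loss of cells showing the perinucleolar compartment, a nuclear body marking cancer cells; inconclusive = readout between -30 and a set limit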;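 note: plate controls were DMSO wells for no effect and camptothecin positive control wells for full effect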
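Read-out is percentage of cells bearing a perinucleolar compartment, from automated 20x imaging of fixed, Hoechst-stained PC3M PTB-GFP cells. Cells were seeded 4 h, then exposed 16 h to compound (23 nl of library stock) in duplicate plates.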
HPGD block: HPGD (human) dehydrogenase inhibition | Potency, µM, inactives show top-dose activity change, negative = inhibition, most hits filed as inhibitors | purified HPGD, NADH fluorescence kinetic, PGE2 substrate | 150,000 compounds, 4.3% hits | P15428; note: potency is the fitted concentration of half-maximal effect
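NADH formation kinetics: reaction with 30 uM PGE2 and 1 mM NAD+ (final), 20 nM enzyme, Tris-HCl pH 8 with Tween 20, after 15 min compound preincubation at room temperature. Fluorescence change, last versus first of five reads.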
An asterisk follows results filed as active; ? = inconclusive; · = not tested or not shown; [ ] = another dose, or the depositor's remark. An excerpt weighted towards active compounds, which were near 11% of everything screened. Unless noted, calls come from the whole dose curve; as a rule, active = well fitted inhibition curve with a large enough effect (not every such curve was filed as active); inconclusive = small, poorly fitted or top-dose-only effect, or another doubt; inactive = no such curve, though single readings can be large or run the other way. Unless noted, % is set by controls: 0 for no effect and ±100 for the full control effect.

SMILES	ALDH1A1 block	PNC inhibitor	HPGD block
O=C(CCSCCC(=O)Nc1c(F)c(F)c(F)c(F)c1F)Nc1c(F)c(F)c(F)c(F)c1F	1.4%	·	·
Nn1c(Cc2cccc3ccccc23)nnc1SCc1ccccc1	0.0%	7.7	12.6µM*
CCN(C(=O)Cc1c(C(=O)O)n(C)c2ccccc12)c1ccc(F)cc1	10.2%	·	·
C[C@@H]1C(=O)CC2C(C)(C)CCC[C@]2(C)[C@@]1(O)CCc1ccoc1 (some centres not stated)	?	·	-11.2%
Cn1c(SCC(=O)c2ccccc2)nnc1-c1cccc(N)c1	?	43.5	-8.2%
Cn1c(COc2ccccc2)nnc1SCc1cc(=O)[nH]c2ccccc12	-4.3%	-107.3*	?
COc1cc(C2C(C#N)=C(N)Oc3c2c(-c2ccccc2)nn3-c2ccccc2)cc(OC)c1OC (configuration not stated)	-5.5%	28.8	-20.9%
COC(=O)C1=C(C)N=C2SC(C#N)=C(N)N2C1c1ccc(OC)cc1 (configuration not stated)	?	30.5	-17.8%
CC(=O)NC1C(c2nc3ccccc3s2)=C(c2ccccc2)C(=O)N1c1ccc(C)cc1 (configuration not stated)	7.94µM*	18.6	-24.3%
CC(NC(=O)OC(C)(C)C)C(=O)NC(CCC(=O)OCc1ccccc1)C(N)=O (configuration not stated)	1.4%	·	·
Oc1ccc(/C=N/Nc2nc(N3CCCC3)nc(N3CCCC3)n2)cc1O	12.6µM*	·	·
Cc1ccc(NS(=O)(=O)c2cc(NC(=O)c3cc4c(s3)CCCC4)ccc2C)c(C)c1	?	-26.6	?
N#Cc1ccccc1NC(=O)CSC1=Nc2ccccc2C2CC=NN12 (configuration not stated)	-10.8%	·	·
O=C(O)CCC/C=C\C[C@@H]1CO[C@H](C(F)(F)F)O[C@@H]1c1ccccc1O	11.2%	·	-10.5%
S=C1NNC2(NN1)C1CC3CC(C1)CC2C3	-6.4%	-100.0*	-15.6%
CCC(CO)Nc1ccc(-c2nn(C)c(=O)c3ccccc23)cc1[N+](=O)[O-] (configuration not stated)	1.41µM*	·	·
NS(=O)(=O)c1ccc(CNC(=O)c2cc(-c3ccccn3)nc3ccc(Cl)cc23)cc1	2.1%	·	·
CCCCN=C(NNc1ccc(Br)cc1)C(=O)OCC	14.1µM*	?	-26.9%
CC/C(=N\NC(=O)C(N)=O)c1ccccc1O	8.1%	2.3	-13.5%
Cc1ccc(-c2nnc(SCC(=O)Nc3ccccc3N3CCOCC3)o2)cc1	5.5%	?	-2.9%
CC(C)C1CCC(C(=O)NC(Cc2ccccc2)C(=O)O)CC1 (configuration not stated)	-1.8%	·	-3.0%
CCCCSc1nnc(-c2c[nH]c3ccccc23)n1C	-8.1%	?	-11.8%
Cc1c(C(=O)Oc2cccc3ccccc23)cnn1-c1ccccc1	?	14.0	-28.6%
CC1=CC(=O)C2=C(C)C[C@@H]3OC(=O)[C@@H](C)[C@H]3C=C12	3.2%	·	-4.1%
COc1cccc(-c2nc(NCCN3CCOCC3)c3ccccc3n2)c1	1.6%	·	·
SMILES	ALDH1A1 block	PNC inhibitor	HPGD block
O=C(N/N=C/c1ccc([N+](=O)[O-])o1)c1ccncc1	-4.1%	·	·
Cc1nn(Cc2ccc(Cl)cc2)c(C)c1NC(=O)Cn1nc([N+](=O)[O-])c(Cl)c1C	-1.6%	1.5	-1.8%
COc1ccccc1CNc1ccc(CNc2ncn[nH]2)cc1	6.5%	·	·
Cc1ccc(-c2nc3ccc(Cl)cc3n2OC(C)C(=O)O)cc1 (configuration not stated)	1.3%	·	·
O=C(O)C1CCCNC1 (configuration not stated)	7.1%	-82.7*	3.7%
NC(=O)CSc1nnc2n(-c3ccccc3)c(=O)c3c4c(sc3n12)CCCCC4	?	-81.4*	-0.5%
CCC#CCOCC(=S)Nc1ccccc1	6.2%	·	-14.6%
CC(=O)N[C@@H](Cc1c[nH]c2ccccc12)C(=O)OCC(=O)Nc1ccc(S(=O)(=O)N(C)C)cc1	3.98µM*	·	·
CCOC(=O)C1CCCN(S(=O)(=O)c2ccc(Br)c(OC)c2)C1 (configuration not stated)	11.2µM*	?	-6.8%
COc1cc(OC)cc(C(=O)NNC(=O)c2ccccn2)c1	-4.2%	?	-7.9%
COc1cc([N+](=O)[O-])ccc1NC(=O)CCCOc1cccc(C)c1C	14.1µM*	6.0	-16.0%
COC(=O)CCCCCCCC(=O)Nc1nnc(C(F)(F)F)s1	3.3%	·	·
CCCn1nnc(NC(=O)c2ccc(Br)cc2)n1	-2.8%	?	-12.7%
O=C(Nc1scc(-c2ccccc2)c1C(=O)O)c1ccco1	-11.7%	36.8	-24.5%
Cc1cc(NC(=O)c2ccc3c(c2)OCCO3)ccc1NC(=O)c1ccco1	-3.4%	·	·
CC(C)(O)CCC(C)(C)O	?	·	1.5%
O=C(NC(=S)Nc1ccccn1)c1ccc([N+](=O)[O-])cc1	5.7%	-85.5*	4.1%
CCOC(=O)C1CCCN(C2CC(=O)N(c3ccc(NC(C)=O)cc3)C2=O)C1 (configuration not stated)	31.6µM*	·	·
CCOc1ccccc1CNC(=O)c1cc2oc3ccccc3c2n1CC	?	6.2	?
CC1CCC(C(C)C)C(OC(=O)CSc2nccc(=O)[nH]2)C1 (configuration not stated)	25.1µM*	22.1	-2.3%
CCOC(=O)C(=CNCC(=O)OC)C(=O)OCC	4.1%	1.6	-4.3%
O=[N+]([O-])c1cc([N+](=O)[O-])c2c(=Nc3ccccc3)n(-c3ccccc3)n(O)c2c1	0.355µM*	·	·
Cc1nc(SC2CCOC2=O)c2c(C)c(C)sc2n1 (configuration not stated)	22.4µM*	93.2	-6.4%
Cc1ccccc1C(=O)NCC(=O)NNC(=S)NC(=O)c1ccccc1C	-0.6%	0.4	25.1µM*
CCN(CC)S(=O)(=O)c1cccc(C(=O)N2CC(O)CC2C(=O)O)c1 (configuration not stated)	11.7%	-106.5*	-14.7%
SMILES	ALDH1A1 block	PNC inhibitor	HPGD block
CCCCC[C@H](O)/C=C/[C@H]1OC(O)C[C@H](O)[C@@H]1C/C=C\CCCC(=O)O (some centres not stated)	-1.3%	·	-6.0%
O=C(N/C=C/n1cnc2cc(C(F)(F)F)ccc21)c1ccccc1F	3.4%	·	·
COc1cccc2c1C(=O)c1c(O)c3c(c(O)c1C2=O)C[C@](O)(C(=O)CO)C[C@H]3O[C@@H]1C[C@H](N)[C@H](O)[C@H](C)O1	-2.6%[20.9 µM]	·	-9.7%
CC1=C(/C=C/C(C)=C/C=C/C(C)=C/C(=O)O)C(C)(C)CCC1	?	-26.9	-6.3%
CN1CCN(C2=Nc3ccccc3Sc3ccc(Cl)cc32)CC1	5.4%	·	·
O=C(C(=O)N1CCc2ccccc2C1)c1cn(CC(=O)N2CCOCC2)c2ccccc12	-4.8%	-19.8	-12.8%
Cc1[nH]n(-c2ccccc2)c(=O)c1C(c1ccc(C(=O)O)cc1)c1c(C)[nH]n(-c2ccccc2)c1=O	?	-8.5	?
Cc1nc2ccccn2c1C(=O)NN	2.24µM*	22.6	·
O=C(Nc1cccc(-c2cn3ccccc3n2)c1)c1ccccc1	-10.3%	·	·
